# Results published in the supplement of paper PMC11006884.
# Of roughly 6,500 targets only a part is listed; those with a hit were picked by preference. About 2% of all pairs of compound and target were hits.
# Compound: COC(=O)C#Cc1ccccc1 [methyl 3-phenylpropiolate]
# Assay: log2 ratio of iodoacetamide-alkyne labeling of the cysteine site, DMSO over compound (competition); higher = stronger covalent engagement of the cysteine by the compound, active = 1 or more
# Settings: 500 µM; treatment time 1 h; system: HEK293T cell lysate
# Summary of the method: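 HEK293T lysate at 2 mg/mL was treated with vehicle or electrophile (500 µM) for 1 h at ambient temperature, then labelled with iodoacetamide alkyne (1 h), clicked to sCIP-TMT reagents, pooled, digested with trypsin overnight at 37 °C, enriched on streptavidin and eluted with acid. Peptides were analysed by Orbitrap Eclipse LC-MS/MS with FAIMS and quantified in FragPipe, using duplicate channels and three replicates, with cysteines quantified in only one replicate excluded. The log2 competition ratio for each cysteine is the mean control-channel reporter intensity divided by the mean compound-channel reporter intensity.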
# Sequence of UniProt Q9BUJ2 (Q9BUJ2 whole entry, looked up): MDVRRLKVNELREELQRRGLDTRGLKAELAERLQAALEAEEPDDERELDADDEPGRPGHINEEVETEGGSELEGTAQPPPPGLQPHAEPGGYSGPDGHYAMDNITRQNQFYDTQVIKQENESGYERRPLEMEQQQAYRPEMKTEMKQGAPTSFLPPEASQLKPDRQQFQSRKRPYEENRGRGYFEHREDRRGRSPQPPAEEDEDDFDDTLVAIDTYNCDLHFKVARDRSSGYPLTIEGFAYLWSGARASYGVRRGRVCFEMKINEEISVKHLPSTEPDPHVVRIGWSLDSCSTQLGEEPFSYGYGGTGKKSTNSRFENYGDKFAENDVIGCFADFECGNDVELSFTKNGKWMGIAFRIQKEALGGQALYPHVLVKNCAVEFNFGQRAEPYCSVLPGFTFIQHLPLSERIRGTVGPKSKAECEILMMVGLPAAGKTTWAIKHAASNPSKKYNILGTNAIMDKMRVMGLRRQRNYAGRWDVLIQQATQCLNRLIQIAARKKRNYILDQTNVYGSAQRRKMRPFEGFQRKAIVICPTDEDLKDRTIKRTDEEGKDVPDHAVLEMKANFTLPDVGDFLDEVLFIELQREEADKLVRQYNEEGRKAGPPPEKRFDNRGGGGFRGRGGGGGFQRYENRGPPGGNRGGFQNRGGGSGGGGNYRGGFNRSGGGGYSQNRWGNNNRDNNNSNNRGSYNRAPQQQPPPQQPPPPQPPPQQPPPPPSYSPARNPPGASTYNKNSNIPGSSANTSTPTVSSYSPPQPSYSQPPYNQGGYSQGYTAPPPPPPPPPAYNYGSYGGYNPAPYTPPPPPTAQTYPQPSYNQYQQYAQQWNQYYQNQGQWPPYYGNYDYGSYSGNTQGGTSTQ
# Sequence of UniProt Q9H9A6 (Q9H9A6 whole entry, looked up): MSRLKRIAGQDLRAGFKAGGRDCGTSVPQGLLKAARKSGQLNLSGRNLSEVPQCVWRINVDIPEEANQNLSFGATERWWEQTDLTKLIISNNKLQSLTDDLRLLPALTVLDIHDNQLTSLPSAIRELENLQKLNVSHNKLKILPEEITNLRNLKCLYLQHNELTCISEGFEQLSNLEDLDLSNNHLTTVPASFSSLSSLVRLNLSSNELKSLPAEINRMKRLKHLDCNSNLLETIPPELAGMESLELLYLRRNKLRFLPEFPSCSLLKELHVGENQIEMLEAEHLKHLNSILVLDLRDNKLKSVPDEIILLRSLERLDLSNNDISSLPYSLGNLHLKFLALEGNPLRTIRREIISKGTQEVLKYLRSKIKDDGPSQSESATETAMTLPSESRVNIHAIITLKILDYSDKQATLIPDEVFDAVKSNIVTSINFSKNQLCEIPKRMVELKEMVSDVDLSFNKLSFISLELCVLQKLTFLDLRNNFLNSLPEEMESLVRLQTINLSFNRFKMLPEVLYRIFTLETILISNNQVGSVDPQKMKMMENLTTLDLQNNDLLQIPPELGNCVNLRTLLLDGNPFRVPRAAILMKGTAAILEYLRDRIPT
# Sequence of UniProt Q9UBE0 (Q9UBE0 whole entry): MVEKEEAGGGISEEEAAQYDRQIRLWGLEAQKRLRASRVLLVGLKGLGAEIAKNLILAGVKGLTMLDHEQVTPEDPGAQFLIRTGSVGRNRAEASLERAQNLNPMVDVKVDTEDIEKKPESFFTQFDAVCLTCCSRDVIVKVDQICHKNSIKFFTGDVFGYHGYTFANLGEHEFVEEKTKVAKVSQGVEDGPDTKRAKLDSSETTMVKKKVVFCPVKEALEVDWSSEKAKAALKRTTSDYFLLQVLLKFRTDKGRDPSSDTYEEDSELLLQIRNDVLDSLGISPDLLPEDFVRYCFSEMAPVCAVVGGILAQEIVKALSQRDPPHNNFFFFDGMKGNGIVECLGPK
# Sequence of UniProt Q9Y3P9 (Q9Y3P9 whole entry, looked up): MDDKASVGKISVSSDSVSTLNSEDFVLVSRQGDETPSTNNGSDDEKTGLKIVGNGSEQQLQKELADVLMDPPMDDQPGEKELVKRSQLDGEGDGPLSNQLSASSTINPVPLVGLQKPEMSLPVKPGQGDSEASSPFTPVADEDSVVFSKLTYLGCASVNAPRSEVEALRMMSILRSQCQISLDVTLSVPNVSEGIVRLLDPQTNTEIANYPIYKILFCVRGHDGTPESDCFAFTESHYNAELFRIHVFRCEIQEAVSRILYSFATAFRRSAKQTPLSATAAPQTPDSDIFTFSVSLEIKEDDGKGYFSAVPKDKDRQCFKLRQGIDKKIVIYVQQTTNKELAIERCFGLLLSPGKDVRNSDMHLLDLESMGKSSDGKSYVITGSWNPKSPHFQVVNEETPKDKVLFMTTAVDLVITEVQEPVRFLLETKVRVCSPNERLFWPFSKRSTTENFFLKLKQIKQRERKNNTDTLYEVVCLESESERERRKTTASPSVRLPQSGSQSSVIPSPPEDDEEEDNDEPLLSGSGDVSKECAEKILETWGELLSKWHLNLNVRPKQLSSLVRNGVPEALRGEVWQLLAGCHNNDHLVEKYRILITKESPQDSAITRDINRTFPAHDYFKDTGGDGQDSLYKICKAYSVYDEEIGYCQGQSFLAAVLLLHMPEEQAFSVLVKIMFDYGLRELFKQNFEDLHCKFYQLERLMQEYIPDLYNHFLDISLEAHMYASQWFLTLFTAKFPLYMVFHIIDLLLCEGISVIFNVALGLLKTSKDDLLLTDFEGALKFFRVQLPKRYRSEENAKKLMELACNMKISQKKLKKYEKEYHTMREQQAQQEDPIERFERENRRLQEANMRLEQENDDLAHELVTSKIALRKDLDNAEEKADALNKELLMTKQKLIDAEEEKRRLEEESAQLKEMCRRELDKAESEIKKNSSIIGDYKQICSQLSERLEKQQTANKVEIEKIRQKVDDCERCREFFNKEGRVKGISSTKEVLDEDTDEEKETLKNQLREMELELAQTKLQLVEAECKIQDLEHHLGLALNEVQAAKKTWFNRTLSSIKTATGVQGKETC
# Sequence of UniProt Q9GZR2 (Q9GZR2 whole entry, looked up): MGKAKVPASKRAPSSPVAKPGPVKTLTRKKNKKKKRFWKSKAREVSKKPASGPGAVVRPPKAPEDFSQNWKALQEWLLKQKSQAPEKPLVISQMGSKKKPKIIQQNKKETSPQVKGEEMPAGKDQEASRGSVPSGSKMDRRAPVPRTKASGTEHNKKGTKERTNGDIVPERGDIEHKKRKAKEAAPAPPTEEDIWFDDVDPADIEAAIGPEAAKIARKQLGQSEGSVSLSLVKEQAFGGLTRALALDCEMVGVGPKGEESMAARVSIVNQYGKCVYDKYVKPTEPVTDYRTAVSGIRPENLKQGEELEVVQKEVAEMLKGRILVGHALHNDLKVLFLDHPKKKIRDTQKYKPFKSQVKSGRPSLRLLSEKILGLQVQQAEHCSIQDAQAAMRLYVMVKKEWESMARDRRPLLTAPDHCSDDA
# Sequence of UniProt Q9Y2H0 (Q9Y2H0 whole entry, looked up): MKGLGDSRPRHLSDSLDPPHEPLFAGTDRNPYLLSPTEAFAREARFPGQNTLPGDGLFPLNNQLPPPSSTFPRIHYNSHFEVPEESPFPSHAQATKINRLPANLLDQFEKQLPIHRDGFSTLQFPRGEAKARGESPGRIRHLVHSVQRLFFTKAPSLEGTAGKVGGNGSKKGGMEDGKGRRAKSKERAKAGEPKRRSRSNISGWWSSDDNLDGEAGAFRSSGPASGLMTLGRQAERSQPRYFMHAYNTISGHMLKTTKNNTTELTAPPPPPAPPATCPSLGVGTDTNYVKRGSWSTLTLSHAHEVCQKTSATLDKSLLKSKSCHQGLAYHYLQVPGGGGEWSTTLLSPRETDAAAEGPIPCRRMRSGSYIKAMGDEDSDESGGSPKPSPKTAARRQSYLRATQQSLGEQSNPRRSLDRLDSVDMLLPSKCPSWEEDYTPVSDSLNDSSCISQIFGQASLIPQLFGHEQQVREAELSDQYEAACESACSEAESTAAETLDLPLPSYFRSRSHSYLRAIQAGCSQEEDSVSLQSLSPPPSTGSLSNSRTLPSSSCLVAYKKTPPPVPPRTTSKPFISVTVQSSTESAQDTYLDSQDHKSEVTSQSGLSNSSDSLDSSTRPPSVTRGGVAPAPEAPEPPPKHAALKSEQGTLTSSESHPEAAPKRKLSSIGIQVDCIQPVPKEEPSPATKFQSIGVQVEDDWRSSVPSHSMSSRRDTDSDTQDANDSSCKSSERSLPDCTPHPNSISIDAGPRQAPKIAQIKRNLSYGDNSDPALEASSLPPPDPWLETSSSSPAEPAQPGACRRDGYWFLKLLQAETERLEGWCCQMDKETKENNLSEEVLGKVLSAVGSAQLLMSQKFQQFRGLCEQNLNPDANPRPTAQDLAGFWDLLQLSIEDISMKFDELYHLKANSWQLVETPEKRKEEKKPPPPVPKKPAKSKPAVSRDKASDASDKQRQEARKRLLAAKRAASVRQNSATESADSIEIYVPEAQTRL
# Sequence of UniProt Q9Y6X4 (Q9Y6X4 whole entry, looked up): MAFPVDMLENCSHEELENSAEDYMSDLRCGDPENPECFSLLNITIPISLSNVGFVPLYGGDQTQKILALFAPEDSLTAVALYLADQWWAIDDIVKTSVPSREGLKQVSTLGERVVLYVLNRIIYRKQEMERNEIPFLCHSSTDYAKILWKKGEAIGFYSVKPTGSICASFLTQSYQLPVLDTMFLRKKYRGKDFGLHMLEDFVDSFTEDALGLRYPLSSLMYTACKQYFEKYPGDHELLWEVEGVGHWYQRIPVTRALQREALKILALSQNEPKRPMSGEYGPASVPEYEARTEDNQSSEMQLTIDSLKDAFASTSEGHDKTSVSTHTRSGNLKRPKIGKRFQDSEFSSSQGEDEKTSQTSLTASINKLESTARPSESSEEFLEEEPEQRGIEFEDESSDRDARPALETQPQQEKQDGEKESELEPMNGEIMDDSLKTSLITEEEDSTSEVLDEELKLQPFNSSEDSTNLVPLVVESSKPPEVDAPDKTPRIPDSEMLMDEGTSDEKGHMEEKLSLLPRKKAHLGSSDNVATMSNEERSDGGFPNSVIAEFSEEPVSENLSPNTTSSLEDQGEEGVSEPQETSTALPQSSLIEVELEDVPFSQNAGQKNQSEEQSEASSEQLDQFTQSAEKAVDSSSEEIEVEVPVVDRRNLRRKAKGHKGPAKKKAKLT
row,Target,log2 ratio of iodoacetamide-alkyne labeling
1,AGTPBP1 C567 (UniProt Q9UPW5),1.18 (active)
2,RNPEP C181 (UniProt Q9H4A4),0.0149 (inactive)
3,TBCD C1175 (UniProt Q9BTW9),0.204 (inactive)
4,NCDN C4 (UniProt Q9UBB6),1.66 (active)
5,RABGAP1 C1026 (UniProt Q9Y3P9),-0.252 (inactive)
6,FAM169A C138 (UniProt Q9Y6X4),0.201 (inactive)
7,AK6 C53 (UniProt Q9Y3D8),0.109 (inactive)
8,MAP3K4 C163 (UniProt Q9Y6R4),0.0336 (inactive)
9,UniProt Q9BWW4_C80,0.318 (inactive)
10,UBE2O C400 (UniProt Q9C0C9),-0.416 (inactive)
11,UniProt Q9P2P1_C1222,0.312 (inactive)
12,UniProt Q9BYV8_C171,0.361 (inactive)
13,NOTCH3 C134 (UniProt Q9UM47),1.63 (active)
14,UniProt Q9UK61_C429,0.233 (inactive)
15,TANC1 C1594 (UniProt Q9C0D5),1.06 (active)
16,PNO1 C64 (UniProt Q9NRX1),0.367 (inactive)
17,ZMYM2 C852 (UniProt Q9UBW7),0.581 (inactive)
18,GNE C357 (UniProt Q9Y223),0.234 (inactive)
19,RPRD1B C234 (UniProt Q9NQG5),0.513 (inactive)
20,UniProt Q9UPN4_C218,0.212 (inactive)

row,Target,log2 ratio of iodoacetamide-alkyne labeling
1,UPF2 C1107 (UniProt Q9HAU5),0.18 (inactive)
2,TLN1 C2161 (UniProt Q9Y490),-0.0698 (inactive)
3,SAP30BP C127 (UniProt Q9UHR5),1.3 (active)
4,STRN4 C337 (UniProt Q9NRL3),0.488 (inactive)
5,RAB3GAP2 C67 (UniProt Q9H2M9),0.306 (inactive)
6,MTPAP C242 (UniProt Q9NVV4),0.146 (inactive)
7,GPHN C26 (UniProt Q9NQX3),-0.0135 (inactive)
8,TBCD C234 (UniProt Q9BTW9),0.281 (inactive)
9,STX8 C14 (UniProt Q9UNK0),-0.148 (inactive)
10,UniProt Q9P260_C624,0.299 (inactive)
11,SAE1 C214 (UniProt Q9UBE0),0.502 (inactive)
12,UNC93B1 C583 (UniProt Q9H1C4),2.06 (active)
13,DLGAP4 C736 (UniProt Q9Y2H0),0.69 (inactive)
14,MRPS7 C152 (UniProt Q9Y2R9),-0.102 (inactive)
15,HNRNPUL1 C291 (UniProt Q9BUJ2),0.483 (inactive)
16,UniProt Q9UBD5_C159,1.13 (active)
17,LRRC40 C227 (UniProt Q9H9A6),0.34 (inactive)
18,ATXN10 C354 (UniProt Q9UBB4),1.32 (active)
19,REXO4 C382 (UniProt Q9GZR2),1.23 (active)
20,RDH14 C97 (UniProt Q9HBH5),0.228 (inactive)
